Screening data: PubChem BioAssay, University of Kansas High Throughput Screening Laboratory
mHTT-CaM PPI inh = mutant huntingtin-calmodulin interaction inhibitors – biochemical, AlphaScreen, primary screen; hit rate 3.6% among 190,000; AID 1671202, 2021; AlphaScreen His-mHTT/GST-CaM binding, luminescence; inhibition, % at 15 µM; P42858;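 also: 0% = both proteins with DMSO and 100% = one protein alone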
Pf apPOL inh = Pf-apPOL inhibitors, biochemical, fluorescence; Plasmodium falciparum apicoplast DNA polymerase (apPOL); inhibition, % at 10 µM; AID 1794808, 2022; Recombinant Pf-apPOL, molecular beacon fluorescence, 1.5 h; hit rate 0.25% among 210,000
* hit, by the source's call. In the library only some 3.6% were active in any assay of this set; here they are far more common. Rule as the data show it: active = inhibition above about 50%; inactive = the rest.

`COc1ccc(C2=NN3C(C2)c2ccccc2OC32CCCCC2)cc1OC` (stereo unspecified) gave mHTT-CaM PPI inh 45.0 and Pf apPOL inh -7.6.
`COc1ccc(C)cc1NC(=O)c1cccc([N+](=O)[O-])c1C` gave mHTT-CaM PPI inh 0.2 and Pf apPOL inh -6.7.
For O=C(NCCc1c[nH]c2ccccc12)C1CCc2nc(N3CCCC3)ncc2C1 (stereo unspecified) the results were mHTT-CaM PPI inh 53.8* and Pf apPOL inh -2.8.
For Cc1ccccc1C1=N/C(=C\c2cccn2C)C(=O)O1 the results were mHTT-CaM PPI inh 19.0 and Pf apPOL inh 4.8.
For O=C(Nc1cc(Cl)cc(Cl)c1)c1cc(S(=O)(=O)NCc2ccco2)ccc1F the results were mHTT-CaM PPI inh 11.0 and Pf apPOL inh -6.1.
Screening CC(C)C(=O)NC(c1ccc(Cl)cc1Cl)c1ccc2cccnc2c1O (stereo unspecified) returned mHTT-CaM PPI inh 96.0* and Pf apPOL inh -65.6.
Oc1oc(-c2ccc(Cl)cc2)nc1C=Nc1ccc(Cl)cn1 was read as mHTT-CaM PPI inh -1.0 and Pf apPOL inh 61.8*.
CO/N=C/c1c(Sc2ccc(C)cc2)nc2ccccn2c1=O was read as mHTT-CaM PPI inh inactive and Pf apPOL inh 10.2.
Screening CC(SCc1n[nH]c(=O)[nH]1)C(=O)Nc1nccs1 (stereo unspecified) returned mHTT-CaM PPI inh -2.0.
For O=[N+]([O-])c1ccccc1CN1CCC(O)CC1 the results were mHTT-CaM PPI inh -4.6 and Pf apPOL inh -8.1.
For CCCc1cc(-c2[nH]ncc2-c2ccc3c(c2)OCCCO3)c(O)cc1OC the results were mHTT-CaM PPI inh 76.5* and Pf apPOL inh -6.9.
CC12CCC3c4ccc(O)cc4CCC3C1CC(=Cc1ccc(Cl)cc1)C2O (stereo unspecified) was read as mHTT-CaM PPI inh 100.0* and Pf apPOL inh -8.7.
O=C(Cc1csc(SCC(=O)c2cccs2)n1)NCCc1c[nH]c2ccccc12 was read as mHTT-CaM PPI inh 30.2 and Pf apPOL inh -8.4.
Screening Cc1ccccc1-c1nc(C2CCN(C(=O)c3ccc(Br)cc3)CC2)no1 returned mHTT-CaM PPI inh 53.7* and Pf apPOL inh 10.3.
Screening Oc1ccc(Cl)c(C=NCC2COc3ccccc3O2)c1 (stereo unspecified) returned mHTT-CaM PPI inh 27.0 and Pf apPOL inh 14.1.
COc1ccccc1NC(=O)C1=C(C)Nc2nc3ccccc3n2C1c1ccc(Cl)cc1 (stereo unspecified) was read as mHTT-CaM PPI inh 51.0* and Pf apPOL inh -0.5.
CCNC(=O)C1Cc2ccccc2N2CCN(c3ccccc3OC)CC12 (stereo unspecified) was read as mHTT-CaM PPI inh 9.1 and Pf apPOL inh 0.6.
For Cc1ccc(NC(=O)CNC(=O)Cn2ccc3ccccc3c2=O)c(Br)c1 the results were mHTT-CaM PPI inh 0.0 and Pf apPOL inh -1.1.
COc1ccc(C2CCc3nc(C(=O)N4CCCC4)cn3C2)c(OC)c1 (stereo unspecified) was read as mHTT-CaM PPI inh 19.8 and Pf apPOL inh -1.4.
Screening O=[N+]([O-])c1cc(CN2CCCC2)c2cccnc2c1O returned mHTT-CaM PPI inh 100.3* and Pf apPOL inh 0.4.
O=C(NCc1cccnc1)c1cccc(CN2C(=O)CSc3ccccc32)c1 was read as mHTT-CaM PPI inh 92.1* and Pf apPOL inh 2.8.
CCc1ccc(S(=O)(=O)N=C2C=CC(=O)C(Br)=C2)cc1 was read as mHTT-CaM PPI inh 72.0* and Pf apPOL inh -3.3.
Screening Cn1c(COc2ccccc2)nn(CN2CCC3(CC2)OCCO3)c1=S returned mHTT-CaM PPI inh -8.1.
O=C(NCc1ccccn1)C1Cc2ccccc2N2CCN(c3ccccc3)CC12 (stereo unspecified) was read as mHTT-CaM PPI inh 37.5 and Pf apPOL inh -11.5.
O=C(c1cccs1)N1CCCCC1c1nc(-c2cccnc2)no1 (stereo unspecified) was read as mHTT-CaM PPI inh -11.1 and Pf apPOL inh -2.7.
For COC(=O)c1sc2nccnc2c1NC=C(C#N)C(=O)c1ccc(Cl)cc1 the results were Pf apPOL inh 6.9.
Screening C=C[C@@H]1c2cc(C)ccc2N(S(=O)(=O)c2ccc(C)cc2)[C@H](c2ccc(C(C)(F)F)cc2)C1(C#N)C#N returned mHTT-CaM PPI inh 90.3* and Pf apPOL inh -5.9.
Screening O=C(COc1ccc([N+](=O)[O-])cc1)N1CCCC1 returned mHTT-CaM PPI inh -1.7 and Pf apPOL inh -3.6.
`Cc1ccc(CN(CC(=O)NCc2ccccn2)S(=O)(=O)c2ccc(C)cc2)cc1` gave mHTT-CaM PPI inh 1.3 and Pf apPOL inh -3.6.
`Cc1nc2n(n1)C(c1cc(F)cc(F)c1)C1=C(CCCC1=O)N2` (stereo unspecified) gave mHTT-CaM PPI inh 0.2 and Pf apPOL inh -7.8.
O=[N+]([O-])c1ccc(-c2nc(C=Nc3cccnc3)c(O)o2)cc1 was read as mHTT-CaM PPI inh -3.0 and Pf apPOL inh -2.6.
`O=C(Cc1cccs1)N/N=C\c1cc(Br)c(Br)o1` gave mHTT-CaM PPI inh inactive.
`CCOc1ccccc1NC(=O)c1c(NCc2cccnc2)sc2c1CCCCC2` gave mHTT-CaM PPI inh 80.0* and Pf apPOL inh -17.4.
For O=C(CC1CCCCC1)N1CCN(c2ccc([N+](=O)[O-])cc2)CC1 the results were mHTT-CaM PPI inh 9.8 and Pf apPOL inh -8.7.
For CCCCNC(=O)C1CC(=O)N(CCc2ccccc2)C1 (stereo unspecified) the results were mHTT-CaM PPI inh -3.8 and Pf apPOL inh -1.2.
For CCCC1=NN(c2nc3ccccc3s2)C(=O)/C1=C/N(C)C the results were mHTT-CaM PPI inh -2.0 and Pf apPOL inh -16.4.
`COc1cccc(C=C2Oc3cc(OCC(C)=O)ccc3C2=O)c1` gave mHTT-CaM PPI inh 5.8 and Pf apPOL inh -0.4.
Screening C=CCc1ccccc1OCC(O)CN1CCN(c2ccccc2F)CC1 (stereo unspecified) returned mHTT-CaM PPI inh -11.1 and Pf apPOL inh -2.4.
COc1cccc(CNC(=O)C2(C)CCCN(S(=O)(=O)c3ccc(C(C)C)cc3)C2)c1 (stereo unspecified) was read as mHTT-CaM PPI inh 6.0 and Pf apPOL inh -1.8.
`COc1ccc(C=CC(=O)c2cc(F)ccc2O)c(OC)c1` gave mHTT-CaM PPI inh 23.5 and Pf apPOL inh 1.0.
Screening COc1ccc(-c2noc(C3CCCN3C(=O)C3CC3)n2)cc1 (stereo unspecified) returned mHTT-CaM PPI inh -4.2 and Pf apPOL inh -0.8.
Screening Oc1cccc2ccc(/C=C/c3cc4c(cc3Br)OCO4)nc12 returned mHTT-CaM PPI inh 72.0* and Pf apPOL inh -8.5.
O=C1C(=O)N(Cc2cccc(C(F)(F)F)c2)c2ccccc21 was read as mHTT-CaM PPI inh 48.0 and Pf apPOL inh -4.8.
For COc1ccc(C(=O)N2CCC(N3CCCCCC3)CC2)cc1 the results were mHTT-CaM PPI inh -1.7 and Pf apPOL inh -3.6.
Screening O=[N+]([O-])c1ccccc1CN1CCN(C/C=C/c2ccccc2)CC1 returned mHTT-CaM PPI inh 29.0 and Pf apPOL inh -2.2.
O=C(CS(=O)(=O)Cc1ccccc1)Nc1nc(-c2ccccn2)cs1 was read as mHTT-CaM PPI inh 87.4* and Pf apPOL inh -73.7.
Screening COc1ccc(CC(=O)N2CCc3c(c(C(=O)NCc4ccc(F)cc4)nn3C)C2)cc1 returned mHTT-CaM PPI inh 73.9* and Pf apPOL inh -6.1.
O=C(c1cc(-c2ccncc2)nc2ccccc12)N1CCN(c2cccc(Cl)c2)CC1 was read as mHTT-CaM PPI inh 91.0* and Pf apPOL inh -5.6.
